Measured values: PubChem BioAssay
For part of these data: Potency and affinity values are given separately. Calls of active or inactive are those of the source.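 How the source made its calls, unless noted: active means primary screen hit whose fluorescence ratio, in both repeats, exceeds the weak agonist control mean by 3 SD; inactive means the rest.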

Key:
[1] = system: TRPC4 beta (transient receptor potential cation channel C4), mouse; assay: activators of mouse TRPC4 channel, confirmation, cell-based, Fluo4 calcium, HEK293 TRPC4beta/mu-opioid, duplicates, 10 µM (AID 2426;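 active means fluorescence ratio normalized to control raised more than 50% in primary screen plus both repeat runs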); details: Fluo4 calcium fluorescence, at 10 µM; stronger effect = higher value
[2] = system: transient receptor potential cation channel C4 beta (TRPC4), mouse; assay: activators of mouse TRPC4 channel, confirmation, cell-based, second round, Fluo4, HEK293 TRPC4beta/mu-opioid, 1 µM (AID 2461;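 active means primary screen active and over 50% activation in each of two duplicate runs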); details: Fluo4 calcium fluorescence, at 1 µM; stronger effect = higher value
[3] = system: TRPC4 (transient receptor potential cation channel C4 beta), mouse; assay: positive allosteric modulators of mouse TRPC4, confirmation, cell-based, second round, Fluo-4, HEK293 TRPC4beta/mu-opioid, 1 µM (AID 2554); details: DAMGO EC20, Fluo-4 calcium flux, at 1 µM; stronger effect = higher value
[4] = system: TRPC4 beta (transient receptor potential cation channel C4), mouse; assay: positive allosteric modulators of mouse TRPC4, confirmation, cell-based, Fluo-4, HEK293 TRPC4beta/mu-opioid (AID 2555;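 active means primary screen hit whose calcium fluorescence ratio, in both repeats, exceeds the weak agonist control mean by 3 SD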); details: DAMGO EC20, Fluo-4 calcium flux, at 10 µM; stronger effect = higher value
[5] = biological target: Short transient receptor potential channel 4 (Mus musculus) (UniProt Q9QUQ5); assay: inhibitors of mouse TRPC4 channel, confirmation, cell-based, Fluo4, HEK293 TRPC4beta/mu-opioid (AID 2636;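 active means calcium signal cut by more than 3 SD below the full-agonist control yet still positive, in both repeats and the earlier primary screen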); details: DAMGO, Fluo4 calcium flux, at 10 µM; stronger effect = higher value
Short transient receptor potential channel 4 (Mus musculus), sequence (Q9QUQ5 whole entry, looked up): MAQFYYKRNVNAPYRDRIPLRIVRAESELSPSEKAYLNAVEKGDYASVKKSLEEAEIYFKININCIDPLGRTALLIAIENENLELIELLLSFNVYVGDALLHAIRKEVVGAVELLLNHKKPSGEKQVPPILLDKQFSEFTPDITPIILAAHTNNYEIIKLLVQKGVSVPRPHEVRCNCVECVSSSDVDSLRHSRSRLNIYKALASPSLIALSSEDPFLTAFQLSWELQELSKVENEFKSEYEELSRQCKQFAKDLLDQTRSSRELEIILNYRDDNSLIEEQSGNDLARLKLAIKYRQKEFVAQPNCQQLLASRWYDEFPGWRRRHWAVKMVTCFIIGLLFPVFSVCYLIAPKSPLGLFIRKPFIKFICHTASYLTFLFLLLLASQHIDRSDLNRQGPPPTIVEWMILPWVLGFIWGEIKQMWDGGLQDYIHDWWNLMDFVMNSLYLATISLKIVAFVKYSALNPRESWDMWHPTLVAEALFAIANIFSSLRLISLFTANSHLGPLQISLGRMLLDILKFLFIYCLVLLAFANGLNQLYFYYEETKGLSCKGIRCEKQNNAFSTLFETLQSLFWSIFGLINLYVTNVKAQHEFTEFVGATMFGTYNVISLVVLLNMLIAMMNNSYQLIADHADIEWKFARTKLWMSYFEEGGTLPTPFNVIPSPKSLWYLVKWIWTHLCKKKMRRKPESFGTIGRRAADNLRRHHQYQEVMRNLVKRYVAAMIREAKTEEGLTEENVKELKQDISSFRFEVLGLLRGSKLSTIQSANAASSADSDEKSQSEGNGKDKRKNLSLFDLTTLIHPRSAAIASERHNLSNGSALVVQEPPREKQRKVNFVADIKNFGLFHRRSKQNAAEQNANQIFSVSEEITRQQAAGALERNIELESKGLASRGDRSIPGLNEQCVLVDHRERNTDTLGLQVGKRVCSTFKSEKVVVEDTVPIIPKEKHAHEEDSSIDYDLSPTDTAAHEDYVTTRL

[6] = biological target: Short transient receptor potential channel 4 (Mus musculus) (UniProt Q9QUQ5); assay: inhibitors of mouse TRPC4 channel, confirmation, cell-based, second round, Fluo4, HEK293 TRPC4beta/mu-opioid, 1 µM (AID 2637;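 active means calcium signal ratio cut to more than 3 SD under the fully stimulated control mean yet still positive, in both repeats and the primary screen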); details: Fluo4 calcium flux, DAMGO, at 1 µM; stronger effect = higher value
[7] = biological target: Short transient receptor potential channel 4 (Mus musculus) (UniProt Q9QUQ5); assay: mouse TRPC4 channel activators, dose response, cell-based, HEK293 TRPC4/mu-opioid, Fluo-4 calcium (AID 434937;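 active means primary screen activator hit with a dose response curve and TRPC4 channel activation at any tested dose; inactive means no activation, no dose response, or not a primary hit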)
[8] = biological target: Short transient receptor potential channel 4 (Mus musculus) (UniProt Q9QUQ5); assay: TRPC4 positive allosteric modulators, dose response, cell-based, HEK293 TRPC4/mu-opioid, Fluo-4 calcium, EC20 DAMGO (AID 434941;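 active means earlier screen potentiator hit that boosts the TRPC4 ion channel at some dose, with a dose response; inactive means no potentiation, no dose response, or not a prior hit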;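 further: calcium entry triggered by an EC20 dose of DAMGO at the co-expressed mu-opioid receptor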)
[9] = biological target: Short transient receptor potential channel 4 (Mus musculus) (UniProt Q9QUQ5); assay: mouse TRPC4 channel inhibitors, dose response, cell-based, HEK293 TRPC4/mu-opioid, Fluo-4 calcium (AID 434942;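 active means primary screen inhibitor hit that blocks the TRPC4 channel at some tested dose, yielding a dose curve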)
[10] = biological target: Short transient receptor potential channel 6 (Mus musculus) (UniProt Q61143); assay: inhibition of mouse TRPC6 channel, confirmation, selectivity assay for TRPC4 inhibitor project, cell-based, HEK293, membrane potential dye, duplicate (AID 434948;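 active means active in primary screen and both duplicates, each dropping signal beyond three positive-control SD with fluorescence still positive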); details: HEK293 TRPC6, membrane potential dye fluorescence, at 10 µM, stimulated with maximal-effect acetylcholine; stronger effect = higher value
Short transient receptor potential channel 6 (Mus musculus), sequence (Q61143 whole entry, looked up): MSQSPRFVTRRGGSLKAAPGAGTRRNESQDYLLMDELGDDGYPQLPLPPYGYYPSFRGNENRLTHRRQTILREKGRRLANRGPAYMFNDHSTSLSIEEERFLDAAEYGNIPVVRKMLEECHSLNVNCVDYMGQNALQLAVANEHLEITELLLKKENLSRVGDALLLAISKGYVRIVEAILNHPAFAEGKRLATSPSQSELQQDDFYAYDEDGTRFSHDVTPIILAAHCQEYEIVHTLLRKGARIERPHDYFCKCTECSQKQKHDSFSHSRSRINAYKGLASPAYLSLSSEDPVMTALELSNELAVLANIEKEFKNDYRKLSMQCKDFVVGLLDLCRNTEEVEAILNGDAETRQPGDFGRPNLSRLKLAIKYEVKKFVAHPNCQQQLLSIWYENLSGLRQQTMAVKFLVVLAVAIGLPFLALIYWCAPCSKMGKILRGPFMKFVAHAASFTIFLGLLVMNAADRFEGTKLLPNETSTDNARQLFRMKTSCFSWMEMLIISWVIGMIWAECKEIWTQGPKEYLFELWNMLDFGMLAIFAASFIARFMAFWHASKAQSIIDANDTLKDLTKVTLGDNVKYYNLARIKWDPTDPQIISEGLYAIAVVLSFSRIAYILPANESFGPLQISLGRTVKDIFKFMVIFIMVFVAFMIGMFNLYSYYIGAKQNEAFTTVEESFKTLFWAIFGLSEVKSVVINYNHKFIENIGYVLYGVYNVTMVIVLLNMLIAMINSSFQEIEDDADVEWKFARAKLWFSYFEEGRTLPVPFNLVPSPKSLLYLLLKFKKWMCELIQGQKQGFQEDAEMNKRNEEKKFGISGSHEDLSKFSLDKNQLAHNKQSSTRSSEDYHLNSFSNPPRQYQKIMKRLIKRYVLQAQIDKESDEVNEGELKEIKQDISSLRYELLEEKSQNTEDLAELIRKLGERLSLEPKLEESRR

[11] = biological target: Short transient receptor potential channel 6 (Mus musculus) (UniProt Q61143); assay: activation of mouse TRPC6 channel, confirmation, selectivity assay for TRPC4 activator project, cell-based, HEK293, membrane potential dye, duplicate (AID 434950;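 active means membrane potential signal rise above negative control mean plus 3 SD in both duplicates, also active in the earlier TRPC4 screen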); details: HEK293 TRPC6, membrane potential fluorescence, at 10 µM; stronger effect = higher value
[12] = biological target: Short transient receptor potential channel 6 (Mus musculus) (UniProt Q61143); assay: TRPC6 potentiation by TRPC4 potentiator hits, confirmation, selectivity assay for TRPC4 potentiator project, HEK293 cells, membrane potential dye, duplicate (AID 434952;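 active means compound raising the membrane signal above positive-control mean plus 3 SD in both repeats, and a primary screen hit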); details: HEK293 TRPC6, membrane potential dye fluorescence, at 10 µM, maximal acetylcholine added after compound; stronger effect = higher value
[13] = biological target: Short transient receptor potential channel 4 (Mus musculus) (UniProt Q9QUQ5); assay: calcium flux activators in TRPC4/5HT1a cells, counter-screen for TRPC4 activator project, cell-based, second counter screen, HEK293 TRPC4/5HT1a, Fluo-4 (AID 434977;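 active means calcium signal rise above buffer-control mean plus 5 SD in both duplicates, and also a hit in the primary screen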); details: Fluo-4 calcium flux, at 10 µM; stronger effect = higher value
[14] = calcium flux inhibitors in TRPC4/5HT1a cells, confirmation, counter-screen for TRPC4 inhibitor project, cell-based, second counter screen, HEK293 TRPC4/5HT1a, Fluo-4 (AID 434978;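 active means primary screen active whose calcium signal fell more than 3 SD beyond the full-serotonin control mean in both duplicate plates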;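 further: serotonin given first at submaximal then at maximal dose after compound preincubation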); details: Fluo-4 calcium flux, at 10 µM, serotonin added to trigger calcium flux; stronger effect = higher value
[15] = system: TRPC4 (mouse), co-expressed with 5HT1a in HEK293; assay: calcium flux potentiators in TRPC4/5HT1a cells, confirmation, counter-screen for TRPC4 potentiator project, cell-based, second counter screen, HEK293 TRPC4/5HT1a, Fluo-4 (AID 434979;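 active means signal rise over 3 SD above mean of control wells given weak agonist, in both repeats and first screen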); details: Fluo-4 calcium flux, at 10 µM, serotonin added at its EC20 dose; stronger effect = higher value
[16] = calcium flux activation in mu-opioid HEK293 cells, confirmation, counter-screen for TRPC4 activator project, cell-based, HEK293 mu-opioid receptor line (AID 449723;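 active means hit in primary screen, with calcium signal over 5 SD above buffer well mean in both duplicates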;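 further: counter screen cells carry the mu-opioid receptor alone and lack TRPC4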); details: Fluo-4 calcium fluorescence, at 10 µM; stronger effect = higher value
[17] = calcium flux enhancement in mu-opioid HEK293 cells, confirmation, counter-screen for TRPC4 allosteric potentiator project, cell-based, HEK293 mu-opioid receptor line (AID 449724;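 active means calcium signal rise more than 3 SD above the low-dose agonist control mean, in both duplicate plates and the primary screen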); details: Fluo-4 calcium flux, at 10 µM, compound added before EC20 DAMGO stimulus; stronger effect = higher value
[18] = thallium flux activation in parental CHO cells, counter-screen for KCNQ1 potentiator project (AID 493006;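 active means duplicate-averaged activation above buffer control mean plus 5 SD of those controls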;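 on activation: fluorescence ratio of max minus min over baseline after K+ and Tl+ depolarization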); details: parental CHO-K1 cells, FluxOR thallium flux, at 10 µM; stronger effect = higher value
[19] = biological target: Potassium voltage-gated channel subfamily KQT member 1 (Homo sapiens) (UniProt P51787); assay: KCNQ1 potassium channel potentiators, confirmation, FluxOR thallium flux, CHO cells, duplicates (AID 493007;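 active means potentiation averaged over duplicate wells exceeding buffer-only control mean by more than 3 SD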;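 on outcome: cells depolarized by a potassium plus thallium sulfate stimulus after compound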;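 on potentiation: 0% = buffer-only wells and 100% = R-L3 activator control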); details: KCNQ1 cell line, FluxOR thallium flux fluorescence, at 10 µM; stronger effect = higher value, % of reference activator effect, buffer zero
Potassium voltage-gated channel subfamily KQT member 1 (Homo sapiens), sequence (P51787 whole entry, looked up): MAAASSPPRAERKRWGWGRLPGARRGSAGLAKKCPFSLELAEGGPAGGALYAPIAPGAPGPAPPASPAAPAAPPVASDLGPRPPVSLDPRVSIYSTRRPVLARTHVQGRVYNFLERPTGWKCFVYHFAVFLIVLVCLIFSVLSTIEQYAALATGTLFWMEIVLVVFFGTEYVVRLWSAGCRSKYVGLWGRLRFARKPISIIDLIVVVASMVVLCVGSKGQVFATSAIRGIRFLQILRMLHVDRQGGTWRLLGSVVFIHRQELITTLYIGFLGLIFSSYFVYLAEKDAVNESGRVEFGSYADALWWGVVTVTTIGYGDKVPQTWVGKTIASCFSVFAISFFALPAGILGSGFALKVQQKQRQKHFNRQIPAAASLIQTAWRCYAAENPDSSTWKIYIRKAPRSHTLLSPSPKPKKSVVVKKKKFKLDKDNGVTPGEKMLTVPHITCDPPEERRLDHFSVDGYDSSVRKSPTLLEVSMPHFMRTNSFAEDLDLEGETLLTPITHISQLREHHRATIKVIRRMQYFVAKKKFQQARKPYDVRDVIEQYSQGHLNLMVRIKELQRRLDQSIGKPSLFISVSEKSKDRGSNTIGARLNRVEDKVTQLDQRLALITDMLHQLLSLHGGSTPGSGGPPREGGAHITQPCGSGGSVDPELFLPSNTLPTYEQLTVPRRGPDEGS

[20] = biological target: Potassium voltage-gated channel subfamily KQT member 2 (Rattus norvegicus) (UniProt O88943); assay: rat KCNQ2 channel potentiation, selectivity assay for KCNQ1 potentiator project, KCNQ2-CHO-K1 cells (AID 493009;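 active means mean duplicate potentiation above the buffer control mean plus 5 SD of buffer wells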;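 further: assay conditions were tuned for KCNQ1 rather than KCNQ2 modulators; signal is max minus min fluorescence divided by baseline after thallium stimulus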); details: FluxOR thallium flux fluorescence, at 10 µM; stronger effect = higher value, scaled: buffer 0, activator control 100
Potassium voltage-gated channel subfamily KQT member 2 (Rattus norvegicus), sequence (O88943 whole entry, looked up): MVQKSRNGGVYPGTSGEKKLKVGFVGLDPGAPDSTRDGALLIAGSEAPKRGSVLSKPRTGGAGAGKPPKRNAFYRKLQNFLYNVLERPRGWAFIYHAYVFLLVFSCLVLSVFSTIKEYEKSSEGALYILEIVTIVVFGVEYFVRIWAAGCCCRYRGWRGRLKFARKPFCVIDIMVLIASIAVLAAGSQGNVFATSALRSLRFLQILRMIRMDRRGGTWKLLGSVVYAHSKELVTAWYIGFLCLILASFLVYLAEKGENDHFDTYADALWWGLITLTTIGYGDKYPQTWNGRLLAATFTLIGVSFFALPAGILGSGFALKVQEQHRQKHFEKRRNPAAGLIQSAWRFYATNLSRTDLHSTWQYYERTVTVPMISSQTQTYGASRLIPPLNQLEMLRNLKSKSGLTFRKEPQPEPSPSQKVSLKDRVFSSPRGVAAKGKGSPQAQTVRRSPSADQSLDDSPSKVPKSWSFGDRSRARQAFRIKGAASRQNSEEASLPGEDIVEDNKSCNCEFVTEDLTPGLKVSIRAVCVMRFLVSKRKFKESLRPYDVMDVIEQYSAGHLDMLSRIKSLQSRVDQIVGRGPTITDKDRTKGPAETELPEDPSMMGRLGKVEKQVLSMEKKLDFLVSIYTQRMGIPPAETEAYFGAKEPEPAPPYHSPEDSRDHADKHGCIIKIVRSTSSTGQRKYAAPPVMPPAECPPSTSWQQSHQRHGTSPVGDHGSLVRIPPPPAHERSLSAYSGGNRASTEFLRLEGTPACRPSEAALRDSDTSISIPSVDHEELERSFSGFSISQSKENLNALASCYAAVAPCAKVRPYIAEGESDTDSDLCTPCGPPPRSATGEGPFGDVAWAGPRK

CCCCCOc1ccc2oc(=O)c3c(c2c1)CCCN3C(=O)CN1CCCC(C(=O)OCC)C1 (centres undefined)
active: potentiation [15] 7.34%
inactive: outcome [1] | outcome [2] | outcome [3] | outcome [4] | outcome [5] | outcome [6] | outcome [7] | outcome [8] | outcome [9] | outcome [10] | outcome [11] | outcome [12] | outcome [13] | outcome [14] | outcome [16] | outcome [17]

Cc1ccc2c(c1)C1CN(C)CCC1N2C(=S)NC(=O)c1ccc(Br)cc1 (centres undefined)
inactive: outcome [1] | outcome [2] | outcome [3] | outcome [5] | outcome [6] | outcome [7] | outcome [8] | outcome [9] | outcome [10] | outcome [11] | outcome [12] | outcome [13] | outcome [14] | outcome [16] | outcome [17]
active: potentiation [4] 15% | potentiation [15] 23.8% | activation [18] 170% | potentiation [19] 41% | potentiation [20] 200%

CCOC(=O)C1=C(NC(=S)NC(=O)c2ccccc2)c2ccccc2CC1(C)C
inactive: outcome [1] | outcome [2] | outcome [3] | outcome [5] | outcome [6] | outcome [7] | outcome [8] | outcome [9] | outcome [10] | outcome [11] | outcome [12] | outcome [13] | outcome [14] | outcome [16] | outcome [17]
active: potentiation [4] 12% | potentiation [15] 27.1%

COc1cc(NC(=O)CSc2ncnc3sc4c(c23)CCC(C)C4)c(C(=O)O)cc1OC (centres undefined)
active: inhibition [5] 91% | activation [18] 450% | potentiation [19] 297% | potentiation [20] 506%
inactive: outcome [1] | outcome [2] | outcome [3] | outcome [4] | outcome [6] | outcome [7] | outcome [8] | outcome [9] | outcome [10] | outcome [11] | outcome [12] | outcome [13] | outcome [14] | outcome [15] | outcome [16] | outcome [17]

CCCCN(CC)CCCNC(=O)c1cc2cc3ccc(C)cc3nc2o1
inactive: outcome [1] | outcome [2] | outcome [4] | outcome [5] | outcome [6] | outcome [7] | outcome [8] | outcome [9] | outcome [10] | outcome [11] | outcome [12] | outcome [13] | outcome [14] | outcome [16] | outcome [17] | outcome [18] | outcome [19] | outcome [20]
active: potentiation [3] 19% | potentiation [15] 21.8%

CN(CCCNC(=O)CCCOc1cc(=O)n(C)c2ccccc12)Cc1ccccc1
active: potentiation [3] 21% | potentiation [4] 14% | potentiation [15] 20.2%
inactive: outcome [1] | outcome [2] | outcome [5] | outcome [6] | outcome [7] | outcome [8] | outcome [9] | outcome [10] | outcome [11] | outcome [12] | outcome [13] | outcome [14] | outcome [16] | outcome [17] | outcome [18] | outcome [19] | outcome [20]
